Reference: PubChem BioAssay (Tox21)
Records with an inconclusive call do not appear. A call without a number means that no potency is given here. Active and inactive are the calls of the source. Calls follow the shape of the dose curve; as a rule, active = well fitted cell-killing curve with a large enough effect in the repeat runs; inconclusive = weak or mixed curves, or effect the other way; inactive = flat fitted curve, though single readings scatter.

Assay: qHTS assay to identify small molecule antagonists of the retinoid acid receptor (RAR) signaling pathway - cell viability counter screen (AID 1159551); also: nearly all actives have a fitted effect of over 35% in size
Conditions: C3RL4 cells viability, ATP luminescence (CellTiter-Glo), 6 h; series mostly up to 92.4 µM
From the text: U.S. Tox21 Program National Center for Advancing Translational Sciences [NCATS] NIH Chemical Genomics Center [NCGC] U.S. Environmental Protection Agency [EPA] National Institutes of Environmental Health Sciences [NIEHS] National Toxicology Program [NTP] U.S. Food and Drug Administration [FDA] Tox21 Assay Overview: All-trans Retinoic acid (atRA) is the potent natural metabolite of retinol and plays an important role in normal embryonic development and maintenance of cellular phenotype in adult animals. atRA is the activating ligand for the retinoic acid receptors (RARs) which form heterodimers with retinoid X receptors (RXRs) on the retinoic acid response element (RARE). Through activation of the RAR/RXRs nuclear receptors, atRA regulates the transcription of a large number of protein-coding genes and regulatory RNAs. Intracellular levels of atRA are controlled by the retinol signaling pathway (RSP) that regulates the biosynthesis and catabolism of atRA to maintain physiological levels. Chemicals that interfere with the RSP can cause abnormal intracellular levels of atRA and therefore are potential developmental toxicants. To assess compounds for the potential adverse effect on embryonic development through interfering with retinol signaling, a cell-based RARE luciferase reporter gene assay was used. C3RL4 cell line (OARSA/CFSAN/FDA, Laurel, MD) was used to screen Tox21 10K compound library for identifying inhibitors of the RSP. Also cytotoxicity was assessed by determining the viability of cells based on the quantitation of ATP.
Tox21 Assay Protocol Summary: C3RL4 cells were seeded at 1,000/well in 4 uL of assay medium into white solid 1,536-well tissue culture plates (Greiner Bio-One North America Inc. Monroe, NC) using a Multidrop Combi (Thermo Scientific, Waltham, MA) dispenser. After incubation at 37 C and 5% CO2 for an overnight, 23 nL of compounds dissolved in DMSO, positive control or DMSO only were transferred by a Pintool station (Kalypsys, San Diego, CA). One ul of 1 uM (final concentration) of Retinol was added right after the compound addition by using a Flying Reagent Dispenser (FRD) (Aurora Discovery, San Diego, CA). After 6 hr incubation at 37 C and 5% CO2, 5 uL of CellTiter-Glo reagent (Promega Corporation, Madison, WI) was added to each assay plate using an FRD. Luminescence was quantified on a ViewLux plate reader (PerkinElmer, Waltham, MA) after 30 min incubation at room temperature.
For `CC(=O)C(C)C`, the Potency was “inactive”. For `Nc1cccc(C(F)(F)F)c1`, the Potency was “inactive”. In the case of `COc1ccc([C@@H]2CC(=O)c3c(O)cc(O[C@@H]4O[C@H](CO[C@@H]5O[C@@H](C)[C@H](O)[C@@H](O)[C@H]5O)[C@@H](O)[C@H](O)[C@H]4O)cc3O2)cc1OC`, the Potency is reported as “inactive”. For `O=C1O[C@H]([C@H](O)CO)C(O)=C1O`, the Potency was “inactive”. For `CO[Si](CCCNCCN)(OC)OC`, the Potency was “inactive”. For `OC[C@H]1O[C@@H](Oc2ccc(O)cc2)[C@H](O)[C@@H](O)[C@@H]1O`, the Potency was “inactive”. For `CCCCCCCCO`, the Potency was “inactive”. For `COc1c(Cl)ccc(Cl)c1C(=O)O`, the Potency was “inactive”. In the case of `O=C(c1ccccc1)c1ccc(O)c(O)c1O`, the Potency is reported as “inactive”. In the case of `COC(=O)CCCCC(=O)OC`, the Potency is reported as “inactive”. For `CC(=O)OCc1ccc2c(c1)OCO2`, the Potency was “inactive”. With `Nc1cccc(N)n1` the Potency was “inactive”. For `CC(O)CNCC(C)O` (stereo not given), the Potency was “inactive”. For `OC1CCCCC1`, the Potency was “inactive”. In the case of `Cc1ccc(C(C)C)cc1`, the Potency is reported as “inactive”. In the case of `c1cnc2c(c1)ccc1cccnc12`, the Potency is reported as “inactive”. With `CC(=O)Nc1ccc(CC(=O)O)cc1` the Potency was “inactive”. In the case of `COC(=O)OC`, the Potency is reported as “inactive”. In the case of `Oc1ccc(Cc2ccccc2O)cc1`, the Potency is reported as “inactive”. For `C=C(C)CC(C)(C)C`, the Potency was “inactive”. In the case of `NCCNCCNCCN`, the Potency is reported as “inactive”. With `COc1ccccc1[N+](=O)[O-]` the Potency was “inactive”. For `OCc1ccc(Cl)cc1Cl`, the Potency was “inactive”. With `CCCCCCCCCCCC(=O)N(C)CC(=O)O` the Potency was “inactive”. With `Cc1ccc([N+](=O)[O-])cc1N` the Potency was “inactive”. For `Nc1nc(N)c2nc(-c3ccccc3)c(N)nc2n1`, the Potency was “inactive”. In the case of `CC(=O)c1nccs1`, the Potency is reported as “inactive”. With `NC(=O)NC(N)=O` the Potency was “inactive”. In the case of `CCCN(CCC)C(=O)SCC`, the Potency is reported as “inactive”. With `CCCCCC(C)=O` the Potency was “inactive”. For `CCn1cc(C(=O)O)c(=O)c2cc3c(cc21)OCO3`, the Potency was “inactive”. With `CCCCC(CC)COC(=O)c1ccc(C(=O)OCC(CC)CCCC)cc1` (stereo not given) the Potency was “inactive”. In the case of `C=CC(=O)NCOCCCC`, the Potency is reported as “inactive”. With `CC(=O)OC(C)(C)C1CC=C(C)CC1` (stereo not given) the Potency was “inactive”. For `O=C(O)C1=NN(c2ccc(S(=O)(=O)O)cc2)C(=O)C1`, the Potency was “inactive”. For `CC1(C)C(=O)N(Cl)C(=O)N1Cl`, the Potency was “inactive”. For `CCOC(=O)CC(=O)OCC`, the Potency was “inactive”. In the case of `CCCCCCC(=O)O`, the Potency is reported as “inactive”. For `CC/C=C(\C(=O)N[C@@H]1C(=O)N2C(C(=O)OCOC(=O)C(C)(C)C)=C(COC(N)=O)CS[C@H]12)c1csc(N)n1`, the Potency was “inactive”. With `CC(C)c1ccc(C(C)C)cc1` the Potency was “inactive”.
